Lassa entry inh = qHTS for Inhibitors of binding or entry into cells for Lassa Virus | Lassa virus pseudotype entry inhibition, cell reporter | Potency, µM (series often up to 37.9 µM), for inactives: top-dose activity change, negative = inhibition, hits mostly inhibitors | 300,000 compounds, 1.2% hits; calls by dose curve; tested in HEK293 cells; further: potency means the concentration at half of the fitted maximal effect; on the % scale 0 is the no-effect control and ±100 the full control effect; nearly all actives have a fitted effect of over 50% in size
Pf growth 96h = Primary qHTS for delayed death inhibitors of the malarial parasite plastid, 96 hour incubation. P. falciparum luciferase reporter growth, 96 h. Potency, µM (series often up to 28.7 µM), without a hit: top-dose activity change, negative = inhibition, hits mostly inhibitors. 320,000 compounds, 6.9% hits; further: potency means the concentration at half of the fitted maximal effect; on the % scale 0 is the no-effect control and ±100 the full control effect
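P. falciparum expressing integrated firefly luciferase, in erythrocytes at 2% hematocrit, 0.05% parasitemia, incubated with compounds 96 h at 37 C, 5% CO2. Growth inhibition read as loss of luminescence; two-generation exposure targets delayed-death apicoplast inhibitors.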
Cycloheximide cs = Cycloheximide Counterscreen for Small Molecule Inhibitors of Shiga Toxin | max response, % | AID 2314, 2010 | 300,000 compounds, 12% hits | cell reporter, cycloheximide protein synthesis inhibition counterscreen; in the data active means max response mostly above about 13%, no sharp cut-off; inactive means mostly below about 14%; further: read at 38.3 µM for the half of the compounds with a filed dose; 0% is about no effect
Pf growth 48h = Primary qHTS for delayed death inhibitors of the malarial parasite plastid, 48 hour incubation; P. falciparum luciferase growth in erythrocytes, 48 h; Potency, µM (top dose mostly 28.7 µM), without a hit: top-dose activity change, negative = inhibition, most hits filed as inhibitors; 310,000 compounds, 5.9% hits; further: potency means the concentration at half of the fitted maximal effect; on the % scale 0 is the no-effect control and ±100 the full control effect
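Growth was read as firefly luciferase luminescence after a 48 h, 37 C, 5% CO2 exposure of compounds to reporter-bearing P. falciparum cultures (0.1% parasitemia, 2% hematocrit final) in Albumax-supplemented RPMI 1640.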
Shiga toxin inh = A qHTS for Small Molecule Inhibitors of Shiga Toxin. Vero cells, Shiga toxin protein synthesis inhibition reporter. inhibition, % at 38.7 µM. 290,000 compounds, 9.2% hits. AID 2315, 2010; in the data active means inhibition mostly above about 28%, no sharp cut-off; inactive means mostly below about 43%; further: 0% is about no effect
MARV entry inh = qHTS for inhibitors of binding or entry into cells for Marburg Virus; Potency, µM (series often up to 37.8 µM), without a hit: at the highest dose activity change, negative = inhibition, usual class: inhibitors; 300,000 compounds, 1.8% hits; Marburg virus pseudotyped entry inhibition, cell reporter; calls by dose curve; tested in HEK293 cells; further: potency means the concentration at half of the fitted maximal effect; on the % scale 0 is the no-effect control and ±100 the full control effect
Starred values were filed as active, the others as inactive; u = inconclusive; x = not tested or not shown; + = active, no number; [ ] = remark or other dose. In the library only some 19% were active in any assay of this set; here they are far more common. Unless noted, the call rests on the fitted dose curve; in most records, active means well fitted inhibition curve with a large enough effect; inconclusive means small, poorly fitted or top-dose-only effect, or another doubt; inactive means no such curve, though single readings can be large or run the other way.

SMILES	Lassa entry inh	Pf growth 96h	Cycloheximide cs	Pf growth 48h	Shiga toxin inh	MARV entry inh
COc1ccc(N(CC(=O)NCCSc2ccccn2)S(C)(=O)=O)cc1	-9.8%	54.7%	-2.5	x	-3.8	9.3%
COc1ccc(NC(=O)CSCc2ccccc2C)cc1	u	176.7%	54.4*	52.8%	64.9*	10.3%
CCN(CC)CCCOC(=O)C(OC)(c1ccccc1)c1ccccc1	-14.3%	-26.8%	-5.5	x	-3.1	u
O=C(COC(=O)c1ccncc1)Nc1ccccc1	u	66.9%	21.0*	-0.2%	59.4	7.3%
Cc1cccc2c1-c1sc(C(=O)Nc3ccccc3N3CCN(C)CC3)cc1CO2	u	u	-3.3	u	22.0	15.8µM*
COc1cc(/C=C/C(=O)OCC(=O)NCCc2ccc(S(N)(=O)=O)cc2)ccc1OCC#N	-0.3%	-33.0%	x	-22.5%	x	2.9%[46.1 µM]
Cc1ccc(NC(=O)COC(=O)C2CC2(Cl)Cl)cc1C (centres undefined)	18.6%	49.0%	31.1*	19.7%	59.5	20.2%[46.1 µM]
O=C(CC(=O)c1cc(Cl)ccc1O)c1ccccc1	13µM*	u	55.0*	u	74.0*	u
Cc1ccc(-n2ncc3c(=O)n(CC(=O)NC4CCCCC4)cnc32)cc1C	-10.1%	u	17.0	-5.1%	18.7	18.7%
CSc1nnc(C(C)(C)C)c(=O)n1/N=C/c1ccccc1	2.8%	23.5%	1.9	u	2.2	0.2%[46.1 µM]
COCCNC(=O)c1ccc(NC(C)=O)cc1	10.3%	x	-1.7	2.8%	-14.1	22.9%
COc1ccccc1N(C(=O)c1snc(C(N)=O)c1N)C(C(=O)NCc1ccccc1)c1ccc(O)cc1 (centres undefined)	4.47µM*	-20.2%	-2.7	u	-4.6	-21.3%[46.1 µM]
O=[N+]([O-])c1cc(-c2n(-c3ccccn3)c3ccccc3[n+]2-c2ccccn2)ccc1Cl	-5.2%	u	-2.6	u	6.0	u
CCC(=N[C@H](CC)CO)C1=C(O)CC(C)(C)CC1=O	x	x	x	x	x	7.1%
Cc1ccc(-n2nc3c(c2NC(=O)C(C)(C)C)CS(=O)(=O)C3)cc1	x	43.7%	-2.0	10.0%	-6.3	x
COc1cccc(C(=O)NNC(=O)c2cccc3ccccc23)c1	-1.4%	x	x	x	x	-8.7%
COc1ccccc1-n1c(=O)[nH]c2c(C(N)=O)nc(-c3cccnc3)nc21	x	u	1.8	15.8%	-4.4	x
Cc1cc(Cl)ccc1NC(=O)/C=N/O	x	2.5%	1.6	1.85µM*	7.7	x
CCSc1nnnn1-c1cccc(C(=O)O)c1	2.6%[46.1 µM]	x	x	x	x	x
Cc1ccc(OCC(=O)Nc2ccc(N3CCCC3)cc2)cc1C	-0.5%	-5.6%	-1.2	11.7µM*	-11.2	u
CC(C)(C)c1cc(C(C)(C)C)c2oc(=O)c(-c3nc4ccc(C(=O)O)cc4[nH]3)cc2c1	-0.8%[46.1 µM]	-2.2%	x	u	x	x
CC(C)(C)n1cnc2cc(NCc3ccccc3Cl)ccc21	-1.3%[46.1 µM]	x	x	x	x	23.1%[46.1 µM]
Oc1ccc(CN2CCC(Cc3ccccc3)CC2)c2cccnc12	2.82µM*	2.5%	4.6	u	21.5	u
Cc1ccc(C(=O)NCC(=O)OCC(=O)NCC(F)(F)F)cc1	x	8.3%	17.6*	10.7%	-5.5	-3.9%[46.1 µM]
COc1ccccc1CNCc1ccc(C)cc1	x	309.4%	0.3	u	-2.2	x
SMILES	Lassa entry inh	Pf growth 96h	Cycloheximide cs	Pf growth 48h	Shiga toxin inh	MARV entry inh
O=C(Nc1ccc(N2CCOCC2)cc1N1CCOCC1)c1ccc(F)cc1	0.3%	x	x	x	x	u
CC1=CN2C(=N)/C(=C/c3ccc(Sc4ccc(C)cc4)o3)C(=O)N=C2S1	0.8%	u	23.1*	u	+	-21.3%
CNC(=O)c1ccccc1NC(=O)c1ccc(C)c(S(=O)(=O)N2CCCCC2)c1	-0.5%	0.7%	-3.1	u	-4.0	-25.7%
Cc1ccc(-n2c(SCC(=O)NCC3CCCO3)nc3c(c2=O)SCC3)cc1 (centres undefined)	-5.8%	0.0%	-1.1	1.6%	-6.9	-10.0%
COc1ccc(C)cc1Nc1n[n+](-c2ccccc2)c(-c2c(Cl)cccc2Cl)s1	x	7.38µM*	2.7	10.4µM*	11.5	x
CCOc1ccc(C2C(C(=O)c3ccc(C)o3)=C(O)C(=O)N2c2nc(C)c(C(=O)OC)s2)cc1 (centres undefined)	x	30.2%	26.4*	48.9%	47.5*	x
Cc1ccc(NC(=O)NCCCN2CCCC2=O)cc1Cl	x	13.3%	30.5*	37.1%	73.6*	x
CCN(CC)CCCNC(=O)C1c2ccccc2C(=O)N(CCOC)C1c1ccc(F)cc1 (centres undefined)	7.9%	13.1µM*	1.3	0.9%	-17.0	13.5%
COC(=O)c1sc(N2C(=O)C(O)=C(C(=O)c3ccc(C)o3)C2c2ccc(OC)c(OC)c2)nc1C (centres undefined)	x	-13.6%	-3.9	-9.5%	4.5	x
Cc1ccc(C)c(S(=O)(=O)N2CCN(Cc3ccc(O)c4ncccc34)CC2)c1	9.2µM*	4.15µM*	-3.1	-12.1%	-5.7	7.3µM*
COc1ccc(/C=N/N(CCC(=O)NC(C)(C)C)C2=NS(=O)(=O)c3ccccc32)cc1	0.5%	41.9%	-2.0	6.57µM*	10.7	u
COc1ccccc1NC(=O)c1cnc(SCC(=O)N2CCCc3ccccc32)n(C)c1=O	-2.2%[46.1 µM]	x	x	x	x	x
CC(=O)Nc1ccc(-c2ccc3nnc(C)n3n2)cc1	-0.6%[46.1 µM]	u	-0.3	-2.2%	29.9	u
c1ccn2c(c1)nc1c2nc2ccccn21	1.3%	u	6.8	73.3%	27.7	u
Cc1ccc(NC(=S)N(CCC(C)C)C(C)c2ccncc2)c(Cl)c1 (centres undefined)	u	u	23.1*	u	35.5	u
CCOc1ccc(/C=C/C(=O)c2ccccc2)cc1OC	7.5%	-12.3%	55.6*	36.5%	80.1*	-8.7%
CCCSc1cc(Cl)nc(N)n1	-12.4%	6.6%	-0.7	37.0%	2.3	u
COc1nc(OC)nc(N2CCC(C(=O)Nc3cccc4ccccc34)CC2)n1	11.4%	39.0%	-3.9	6.1%	-3.0	-23.5%
Clc1ccc(CN2CCN(/N=C/c3ccco3)CC2)cc1	5.3%	29.4%	19.3*	u	17.0	-4.7%[46.1 µM]
O=C(NCC(c1cccnc1)N1CCN(c2ccccc2F)CC1)C1CCCCC1 (centres undefined)	-7.6%	9.0%	-3.4	x	-15.5	-10.3%
O=C(COC(=O)C1CC(=O)N(c2ccc3c(c2)OCCO3)C1)NC1CCCc2ccccc21 (centres undefined)	13.4%	91.1%	19.6*	65.4%	44.8*	-1.4%
COc1ccc(NC(=O)CSc2ccccn2)c([N+](=O)[O-])c1	6.2%	32.9%	36.8*	60.3%	101.9*	u
COC(=O)c1ccccc1NC(=O)C/C(C)=N/NC(=O)CC#N	16.8%	u	6.6	13.2%	2.4	8.4%[46.1 µM]

From PubChem
